The target of the experiment is Beta-2 adrenergic receptor (Homo sapiens) (UniProt P07550). Briefly: Adrenergic beta2 receptor (ADRB2) small molecule agonists, cell-based qHTS assay (AID 1963593).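 On activation: CHO cells stably overexpressing human ADRB2.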 The essentials: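 CHO cells stably over-expressing ADRB2 were plated overnight at 37C, then dosed with compounds plus a stimulation mix containing 100uM IBMX and 25uM Ro-20-1724 for 0.5hr at room temperature. cAMP was measured by HTRF competition, 1hr.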
For orientation: qHTS replaces the single test concentration by a dilution series.

Records with an inconclusive call do not appear. Where a call stands in place of a potency, no number is given. The source holds several records for some structures; these can differ, active in one and inactive in another. Active and inactive are the calls of the source. The call rests on the fitted dose curve.
Potency means the concentration at half of the fitted maximal effect.

Beta-2 adrenergic receptor (Homo sapiens), sequence (P07550 whole entry, looked up): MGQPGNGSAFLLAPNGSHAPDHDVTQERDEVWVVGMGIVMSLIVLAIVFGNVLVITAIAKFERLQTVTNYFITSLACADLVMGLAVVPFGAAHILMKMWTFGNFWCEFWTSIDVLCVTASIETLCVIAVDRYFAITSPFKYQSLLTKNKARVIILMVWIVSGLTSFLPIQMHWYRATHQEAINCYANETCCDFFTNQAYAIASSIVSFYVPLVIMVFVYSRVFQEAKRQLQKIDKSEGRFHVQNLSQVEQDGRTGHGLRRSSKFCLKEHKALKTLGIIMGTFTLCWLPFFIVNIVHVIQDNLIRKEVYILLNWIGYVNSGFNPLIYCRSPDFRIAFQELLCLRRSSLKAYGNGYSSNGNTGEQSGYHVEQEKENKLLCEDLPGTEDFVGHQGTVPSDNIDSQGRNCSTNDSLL

As to `CC(C)=C1CC[C@@H](C)CC1=O`, the Potency entry is “inactive”.

Take `Cc1cc(C)c(N=Nc2c(O)c(S(=O)(=O)O)cc3cc(S(=O)(=O)O)ccc23)cc1C`: the activation was -2.26% [at 8.39 µM] (inactive).

Regarding `O=C(O)c1cc(=O)c2ccccc2o1`, the Potency entry was “inactive”.

Take `C[C@@H]1NC(=O)[C@@H](N)CNC(=O)[C@H](C2CCNC(N)=N2)NC(=O)/C(=C/NC(N)=O)NC(=O)[C@H](CNC(=O)C[C@@H](N)CCCN)NC1=O` (stereo not given in full): the activation was -2.39% [at 0.349 µM] (inactive).

For the molecule `CCC1CCCCC1`, the Potency result is “inactive”.

Take `O=c1[nH]cnc2c1ncn2[C@@H]1O[C@H](CO)[C@@H](O)[C@H]1O`: the Potency result is “inactive”.

For `C=CCOCC(CO)(COCC=C)COCC=C`, the Potency result is “inactive”.

In the case of `N[C@@H](CSSC[C@H](N)C(=O)O)C(=O)O`, the activation is -18.9% [at 0.349 µM] (inactive).

With `Clc1ccc2c(Cl)ccnc2c1`, the Potency result was “inactive”.

Turning to `CC(CO)CO`, the Potency result was “inactive”.

As to `Cc1ccc(C(=O)C(=O)O)cc1C`, the Potency entry is “inactive”.

Take `NCc1ccc(S(N)(=O)=O)cc1`: the Potency result is “inactive”.

On to `COC(=O)Nc1ccc(Cl)c(Cl)c1`, for which the Potency result was “inactive”.

For the molecule `CC(=O)OCCOCCOCCOC(C)=O`, the Potency was 53.8 µM (active) and inactive.

As to `COC(=O)c1ccccc1C`, the Potency result is “inactive”.

Turning to `CCN[C@H]1CN(CCCOC)S(=O)(=O)c2sc(S(N)(=O)=O)cc21`, the Potency entry was “inactive”.

With `CC(CO)Oc1ccccc1` (stereo not given), the Potency result was “inactive”.

Take `CCCCCCCOC(=O)c1ccccc1C(=O)OCCCCCCC`: the Potency entry was “inactive”.

For the molecule `CCCCCCCC/C=C\CCCCCCCC(N)=O`, the Potency entry is “inactive”.

Take `CCCCCCCCOCCC#N`: the Potency entry is “inactive”.

On to `CC(C)[C@H]1CC[C@@H](C)CC1=O`, for which the Potency entry is “inactive”.

With `[O-][n+]1ccc(Cl)cc1`, the Potency entry was “inactive”.

As to `C=CCOC(=O)CCCCCCCC`, the Potency result was “inactive”.

As for `CC(C)(C)c1cc(C(C)(C)C)c(O)c(C(C)(C)C)c1`, the Potency result is “inactive”.

Turning to `CC(=O)c1cccc([N+](=O)[O-])c1`, the Potency entry is “inactive”.

Regarding `CCOC(=O)c1ccccc1C`, the Potency result was “inactive”.

For the molecule `Cc1ccccc1C(N)=O`, the Potency entry is “inactive”.

In the case of `F[Si-2](F)(F)(F)(F)F`, the Potency entry was “inactive”.

Consider `CCC(=O)OC/C=C(\C)CCC=C(C)C`, for which the Potency result was “inactive”.

For the molecule `CC(O)CCCCn1c(=O)c2c(ncn2C)n(C)c1=O` (stereo not given), the Potency entry was “inactive”.

As to `CCOC(=S)SSC(=S)OCC`, the Potency result was “inactive”.

In the case of `C#CC(O)CCC` (stereo not given), the Potency result was “inactive”.

In the case of `CCCCC(CC)COP(=O)(OCC(CC)CCCC)OCC(CC)CCCC` (stereo not given), the Potency result is “inactive”.

As to `[Cl][Nd]([Cl])[Cl]`, the Potency result was “inactive”.

With `Nc1c(Br)cc([N+](=O)[O-])cc1Br`, the Potency result was “inactive”.

Turning to `CC(C)=CCCC(C)O` (stereo not given), the Potency entry is “inactive”.

As for `CC(C)C1CCC(O)CC1` (stereo not given), the Potency entry is “inactive”.

In the case of `CC(=O)/C=C/c1ccco1`, the Potency entry is “inactive”.

Turning to `Cc1c(I)c(=O)n(-c2ccccc2)n1C`, the Potency result was “inactive”.

Take `O=[N+]([O-])c1ccc(F)cc1F`: the Potency result is “inactive”.

For the molecule `COc1ccc(C#N)cc1`, the Potency result is “inactive”.

As to `CCN1CCCC(OC(=O)C(c2ccccc2)c2ccccc2)C1` (stereo not given), the Potency result was “inactive”.

For `O=C(O)c1cccnc1C(=O)O`, the Potency result was “inactive”.

For `O=C(/N=N/C(=O)OCc1ccccc1)OCc1ccccc1`, the Potency result was “inactive”.

Consider `NCC1CCCC(CN)C1` (stereo not given), for which the Potency entry is “inactive”.

As to `O=S(=O)(O)CC(O)CCl` (stereo not given), the Potency result was “inactive”.

Consider `O=C(O)CNc1ccccc1`, for which the Potency result is “inactive”.

On to `COC(=O)Cc1cccc2ccccc12`, for which the Potency entry is “inactive”.

Consider `COc1ccccc1C=O`, for which the Potency result was “inactive”.

For `Cc1ccc2ccccc2c1[N+](=O)[O-]`, the Potency entry was “inactive”.

In the case of `Cc1ccc(S(=O)(=O)O)c(C)c1`, the Potency result was “inactive”.

For the molecule `O=C(OC(=O)c1ccccc1)c1ccccc1`, the Potency result is “inactive”.

`CCN(CC)S(=O)(=O)c1ccc(C(=O)O)cc1`: the Potency result is “inactive”.

Turning to `Cc1ccc(C2OC[C@@H]3OC(c4ccc(C)cc4)O[C@H]([C@H](O)CO)[C@@H]3O2)cc1` (stereo not given in full), the Potency result is “inactive”.

Regarding `COc1ccc2cc1Oc1cc3c(cc1OC)CC[N+](C)(C)[C@H]3Cc1ccc(cc1)Oc1c(OC)c(OC)cc3c1[C@@H](C2)[N+](C)(C)CC3`, the Potency result was “inactive”.

For `CCCC(=O)OCc1ccccc1`, the Potency entry was “inactive”.

As for `CC1CC(O)CC(C)(C)C1` (stereo not given), the Potency result was “inactive”.

On to `Cc1ccc2c(ccc3ccccc32)c1`, for which the Potency entry was “inactive”.

Turning to `OCC(CO)N[C@H]1C[C@](O)(CO)[C@@H](O)[C@H](O)[C@H]1O`, the Potency result is “inactive”.

For the molecule `c1ccc(CCc2ccccc2)cc1`, the Potency result is “inactive”.

Take `Cc1ccc(C(C)(C)C)cc1`: the Potency result was “inactive”.

Turning to `Cc1ccc(C(C)c2ccc(C)c(C)c2)cc1C`, the Potency entry is “inactive”.

In the case of `O=S(=O)(O)c1cccc2c(S(=O)(=O)O)cccc12`, the Potency entry is “inactive”.

Regarding `OCC#CCO`, the Potency result is “inactive”.

Consider `CCOc1c(N2CCOCC2)cnn(C)c1=O`, for which the Potency entry is “inactive”.

`CC(C)CCCO`: the Potency result is “inactive”.

On to `Cc1cccc(S(=O)(=O)O)c1C`, for which the Potency entry is “inactive”.

As for `O=c1[nH]c2cc(C(F)(F)F)c(N3CCOCC3)cc2n(CP(=O)(O)O)c1=O`, the Potency result was “inactive”.

For `CCN(C=O)CC`, the Potency result is “inactive”.

With `NC(=O)c1ccc(N)cc1`, the Potency entry is “inactive”.
